Bioassay records from PubChem.
Shown are actives, neighbours in structure and some others; about 12% of the full set was active somewhere.
Pf growth 48h – P. falciparum growth inhibition at 48 hours (one generation); P. falciparum luciferase growth in erythrocytes, 48 h; Potency, µM (titrated, usually from 28.7 µM), for inactives: top-dose activity change, negative = inhibition, most hits filed as inhibitors; 310,000 compounds, 5.9% hits; AID 504832; note: % is set by controls: 0 for no effect and ±100 for the full control effect
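Luciferase-expressing parasites in RBCs, 2% Hct / 0.1% parasitemia final; RPMI 1640 + 0.5% Albumax; 37 C, 5% CO2, one generation; luminescence read-out, lower signal = inhibition.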
Sm TGR block – inhibitors of Schistosoma mansoni thioredoxin glutathione reductase; Q962Y6; 360,000 compounds, 3% hits; Potency, µM (series often up to 114 µM), for the others: at the highest dose activity change, negative = inhibition, actives largely listed as inhibitors; purified TGR, DTNB reduction, TNB absorbance 405 nm; note: % is set by controls: 0 for no effect and ±100 for the full control effect; nearly all actives have a fitted effect of over 60% in size
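Kinetic colorimetric format: TGR-catalysed, NADPH-driven DTNB reduction monitored via TNB absorbance. Enzyme dispensed at 20 nM; compound exposure 15 min at room temperature before reaction start.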
Pf growth 96h – P. falciparum growth inhibition at 96 hours. P. falciparum luciferase reporter growth, 96 h. Potency, µM (doses to about 28.7 µM), without a hit: top-dose activity change, negative = inhibition, hits mostly inhibitors. 320,000 compounds, 6.9% hits. AID 504834; note: % is set by controls: 0 for no effect and ±100 for the full control effect
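Delayed-death screen, second-generation endpoint: infected erythrocytes, 2% hematocrit, 0.05% parasitemia final; 96 hours at 37 C, 5% CO2; luciferase detection reagent; luminescence decrease equals reduced growth.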
SARS PLpro yeast – inhibitors of SARS-CoV papain-like protease in yeast; S. cerevisiae expressing SARS-CoV PLpro, growth rescue; Potency, µM (doses to about 32.9 µM), for inactives: at the highest dose activity, positive = growth rescue, hits mostly activators; 330,000 compounds, 0.19% hits; AID 485353; calls by dose curve; note: 0% is about no effect; nearly all actives have a fitted effect of over 55% in size
Numbers without * were called inactive; ? = inconclusive; . = not tested or not shown; [ ] = dose if it differs, or a comment. Unless noted, calls come from the whole dose curve; as a rule, active = well fitted curve in the direction sought with a large enough effect; inconclusive = small, poorly fitted or top-dose-only effect, or another doubt; inactive = no such curve, though single readings can be large; an effect the other way counts as inactive or inconclusive. Potency is the fitted concentration of half-maximal effect.

SMILES | Pf growth 48h | Sm TGR block | Pf growth 96h | SARS PLpro yeast
CCN(CC)CCCN(C(=O)c1ccccc1C)c1nc(-c2ccc(OC)cc2)cs1 | ? | 4% | -23% | -1%
Cc1ccc(Nc2c(-c3ccc(C)o3)nc3cnccn23)cc1 | . | 10µM* | 0.74µM* | -1%
CCc1ccc(N2C(=O)CC(N3CCC(C(=O)OC)CC3)C2=O)cc1 (stereo unspecified) | -1% | 56µM* | . | -25%
O=C(CN1C(=O)NC(Cc2ccccc2)C1=O)Nc1ccc(OC(F)F)cc1 (stereo unspecified) | 7% | -5% | 13µM* | -9%
COc1cccc(CNC(=O)CCC2CCCN(C(=O)c3cccnc3SC)C2)c1 (stereo unspecified) | 4% | 6% | -12% | 3%
CCNC(=O)Cn1c(-c2cccs2)cc2ccccc21 | . | 1% | . | .
C#CCSc1nsc(SCC#C)c1C#N | ? | 35µM* | ? | 12%
O=C(CCl)Nc1ccc(S(=O)(=O)NC2=NCCCCC2)cc1 | . | . | . | -8%
CC(=O)Nc1nn(C)c2nc3cc(C)ccc3cc12 | 7% | 4% | 40% | -5%
Cc1cc(-c2ccc(S(=O)(=O)Nc3cccc(C)c3C)s2)on1 | . | 1% | . | .
CCN(C(=O)CSc1n[nH]c(N)n1)c1cccc2ccccc12 | . | . | . | 0%
CCOc1ccc(-c2cc(C(=O)NCCCn3ccnc3)c3cc(Br)ccc3n2)cc1 | 1.7µM* | -12% | ? | 1%
Cc1ccc(CNC(=O)Cn2c(=O)cc(C(F)(F)F)c3c(C)nn(C)c32)cc1 | . | 0% | . | .
CCN(CC)c1nn2c(=O)c(C(=O)NCc3ccccc3Br)cnc2s1 | . | 4% | . | .
Cc1ccc(-c2nc3cnccn3c2Nc2ccc3c(c2)OCO3)o1 | ? | 50µM* | ? | -2%
CCOP(=O)(OCC)c1nc(-c2ccc(C)cc2)oc1NCc1ccccc1 | ? | 1% | 19% | -9%
COc1ccc(NC(=O)Nc2ccccc2OC)cc1 | 133% | 5% | . | -21%
CC(C)N(CC#CCC(O)(c1ccccc1)C1CCCC1)CCO (stereo unspecified) | -14% | -35% | 6% | -1%
CCN(CC)S(=O)(=O)c1cccc(-c2nnc(SCCOc3ccc(Cl)cc3)o2)c1 | -24% | ? | 10µM* | -7%
COCC(CN1CCN(C2=NS(=O)(=O)c3ccccc32)CC1)OC(=O)c1ccccc1 (stereo unspecified) | -5% | 5% | -1% | 1%
COC(=O)CCC(=O)OC1(C)C(=O)C2=CN(CCCOC(C)C)C(c3ccc(OC)cc3)=CC2=C(Br)C1=O (stereo unspecified) | ? | ? | 12µM* | 2%
CCCCCN1C(C(=O)c2ccccc2)=C(NC(=O)c2ccc(OC)cc2)c2ccccc2S1(=O)=O | . | 6% | . | .
CNS(=O)(=O)c1ccc2nc(NC(=O)/C=C/c3ccco3)sc2c1 | 1% | 22µM* | 22% | -6%
COc1ccc(Cl)cc1Nc1nc2ccc(C(=O)c3ccccc3)cc2n2cnnc12 | . | 2% | . | .
NNC(=O)CSc1c(-c2ccccc2)c2cc(Cl)ccc2[nH]c1=O | ? | -14% | 13µM* | 0%
SMILES | Pf growth 48h | Sm TGR block | Pf growth 96h | SARS PLpro yeast
COc1ccc(C(=O)NCCn2cc(SCc3c(F)cccc3Cl)c3ccccc32)cc1 | . | 1% | . | .
CCCSc1nnc(NC(=O)Nc2ccc(C)cc2)s1 | 26% | 14% | ? | 0%
Cn1c(Cc2csc(N)n2)nnc1SCC(=O)NC1CCCCC1 | -2% | 40µM* | . | -5%
C=CCNC(=O)/C(C#N)=C/c1c(N2CCN(c3ccccc3)CC2)nc2c(C)cccn2c1=O | ? | -11% | ? | 0%
COCCCNC(=O)CC(c1cc(OC)c(OC)c(OC)c1)N1Cc2ccccc2C1=O (stereo unspecified) | . | 3% | . | .
Cc1ccc(C(=O)NCCc2nnc3ccc(NCc4ccc5c(c4)OCO5)nn23)cc1 | ? | -30% | ? | 11%
CSCCC(C)N1CCC(Oc2ccc(C(=O)N3CCCC3)cc2)CC1 (stereo unspecified) | ? | -28% | ? | -3%
COc1cc(/C=C(\C#N)c2nc3ccccc3s2)cc([N+](=O)[O-])c1O | 20% | 1% | 9.3µM* | -4%
COC(=O)CNC(c1ccccc1)c1cc(Br)ccc1NC(=O)CNC(=O)OCc1ccccc1 (stereo unspecified) | ? | -2% | ? | -27%
Cc1ccc(C)c(N2CCN(C3CCCCC3NS(=O)(=O)c3ccccc3)CC2)c1 (stereo unspecified) | ? | -16% | 12µM* | .
CCOc1c(Cl)cc(CNC(C)(C)CC(C)(C)C)cc1OC | 10µM* | -19% | . | 1%
